Laboratory results from PubChem BioAssay.
Activity calls are given as the source filed them.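 How the source made its calls: active means growth inhibition above 50% at the single 2 µM test dose, taken to imply half-maximal potency below 2 µM; inactive means the rest.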

Assay: antimalarial activity against Dd2 strain (AID 2302);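 further: 0% = DMSO untreated growth and 100% = chloroquine plus artemisinin killed control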
Settings: P. falciparum Dd2 in RBCs, LDH growth readout, 72 h; at 2 µM; active compounds read high

Growth inhibition, active:
C=CCNc1cc(-c2ccccn2)nc(-c2ccccn2)n1 79%, Cc1cc(CN2CCC(Nc3ncc(-c4ccsc4)c4nc(C(F)(F)F)ccc34)CC2)no1 67%, Oc1cccc2ccc(Nc3ccccn3)nc12 93%, Cc1cc(C(=O)CN2C(=O)NC3(CCOc4ccccc43)C2=O)c(C)n1Cc1ccc(F)cc1 (centres undefined) 84%, CCCN(CCC)CCCOc1ccc(C(=O)c2c(-c3ccc(OCCCN(CCC)CCC)cc3)oc3ccc(Cl)cc23)cc1 95%, CCN(CC)C(=NCCCCCCN=C(/N=C(\N)Nc1ccc(Cl)c(Cl)c1)N(CC)CC)/N=C(\N)Nc1ccc(Cl)c(Cl)c1 90%, COc1ccc(CNc2nc(NCc3ccc(C(F)(F)F)cc3)c3cc(OC)c(OC)cc3n2)cc1OC 100%, COc1ccc2nc3cc(Cl)ccc3c(NCc3ccccc3)c2c1 50%, COc1cc2nc(C)nc(Nc3ccc(Oc4ccccc4)cc3)c2cc1OC 72%, O=C(NCc1ccc(F)cc1)Nc1cccc(-c2ccc(-c3nc4ccc(F)cc4[nH]3)cc2)c1 96%, CC(=O)C1=NN(c2ccc(C)cc2)C(c2cccs2)N1c1ccccc1 (centres undefined) 64%, CCNc1cc(C(=O)N[C@@H](Cc2ccccc2)[C@H](O)CNC(C)(C)c2cccc(OC)c2)cc(N2CCCC2=O)c1 99%, CS(=O)(=O)NCCCNCc1ccc(-c2ccc(-c3nc4ccc(C(F)(F)F)cc4[nH]3)cc2)cc1 83%, O=C(Cc1cccs1)NC(CCCN1CCC(Oc2cccc(Cl)c2)CC1)c1ccc(Cl)c(Cl)c1 (centres undefined) 70%, CN(C)CCNCc1ncsc1-c1ccc2c(Nc3ccc(F)cc3Cl)ccnc2c1 95%, CC(=O)Nc1ccc(OCCCCN(Cc2ccccc2C(F)(F)F)c2ccc(C(F)(F)F)c(C#N)c2)c(Cl)c1 96%, CS(=O)(=O)N(c1cccc(F)c1)c1cc(C(=O)N[C@@H](Cc2ccccc2)[C@H](O)CNCc2cccc(C(F)(F)F)c2)cc(N2CCCC2=O)c1 92%, CCCCOC(=O)C1=C(C)NC2=C(C(=O)CC(c3ccc(OC)c(OC)c3)C2)C1c1ccc(O)cc1 (centres undefined) 75%, Cc1nn(-c2ccccc2)nc1C(=O)N(Cc1ccc(-c2ccc(CNCCc3ccc(S(C)(=O)=O)cc3)cn2)cc1)C(C)CN(C)C (centres undefined) 87%

Growth inhibition, inactive:
Cc1nc(-c2cccc(NCc3ccccc3)c2)[nH]c1C 48%, CS(=O)(=O)NCCCNCc1ccc(-c2cccc(-c3nc4ccc(F)cc4[nH]3)c2)cc1 1%, O=C(Nc1cccc(C(F)(F)F)c1)c1ccc(S(=O)(=O)NCC2CCCN2CC2CCCCC2)cc1 (centres undefined) 3%, C=C[C@]1(C)C[C@@H](OC(=O)c2cncn(COC)c2=O)[C@]2(C)[C@H](C)CC[C@]3(CCC(=O)[C@H]32)[C@@H](C)[C@@H]1O 7%, COc1ccc2nccc(N3CCC(O)(CCNCc4ccc5c(n4)NC(=O)CS5)CC3)c2n1 21%, COc1cc(Cc2cnc(N)nc2N)cc(OCCCOc2ccccc2)c1OC 2%, CC1CCCC(NCc2c(O)ccc3ccccc23)C1 (centres undefined) 25%, CC1N=C(N)N=C(N)N1OCc1cccc2ccccc12 (centres undefined) 4%, O=C(Nc1ccc2c(c1)CCNCC2)Nc1ccc2ccccc2c1 23%, O=C(C=Cc1ccc(Cl)c(Cl)c1)NCCCCCN1CCC(CCNC(=O)c2cccc3ccccc23)CC1 -1%, C(=NNc1ccnc2ccccc12)c1ccncc1 27%, COc1cc2c(cc1S(=O)(=O)c1ccc(NC(=O)c3cccc(C(F)(F)F)c3)cc1)CCN(C)CC2 25%, COc1cc(Cc2cnc(N)nc2N)cc(OCCCCCC(N)=O)c1OC -3%, COc1ccc(-c2cnc(N)c(-c3nc4ccc(Br)cc4[nH]3)c2)cc1 3%, Cc1ccc(F)c(NC(=O)c2c(-c3c(F)cccc3Cl)noc2C)c1 18%, COc1ccc(CNc2nccc3ccc(-c4ccc5nccn5c4)cc23)cc1 47%, CN(C)C(=O)CCCn1c(CNCCCNc2cc(=O)c3ccccc3[nH]2)cc2c(Cl)cc(Cl)cc21 -4%, CN1CCc2cc(NS(=O)(=O)c3ccc(-c4ccc(Cl)s4)cc3)c(N3CCCCC3)cc2CC1 29%, Cc1ccc(C(C#N)c2ccc3c(C(F)(F)F)cc(C(F)(F)F)nc3n2)cc1 (centres undefined) 36%, O=C(/C=C/c1ccc(Cl)c(Cl)c1)N1CCC(CNCc2cccc3cc[nH]c23)CC1 14%
